Records with an inconclusive call do not appear. The source made the active and inactive calls. Calls come from the whole dose curve; as a rule, active = well fitted cell-killing curve with a large enough effect; inconclusive = small, poorly fitted or top-dose-only effect; inactive = flat fitted curve, though single readings scatter. Residues, ends and D or L forms follow the SMILES beside them. *: point of attachment. Cbz = O=C(OCc1ccccc1)*
experiment: qHTS of pediatric cancer cell lines to identify multiple opportunities for drug repurposing: Primary screen for DAOY cells (AID 1347090); conditions: DAOY medulloblastoma viability, CellTiter-Glo luminescence, 48 h; series mostly up to 46 µM; note: nearly all actives have a fitted effect of over 55% in size
Description: Drug repurposing or repositioning has been offered as a strategy for drug development in oncology programs. This approach has special potential for childhood cancers and other rare or orphan diseases, where the expected return on new drug development has been a disincentive to pharmaceuticals.
In this project we exploit the poly-pharmacology of drugs to discover new indications via phenotypic screening of a panel of 19 well-characterized cell lines derived from solid tumors seen in children and adolescents. The goal is to identify approved drugs with previously unrecognized anticancer properties that has the potential to reveal new mechanisms and biological processes involved in carcinogenesis or drug resistance. We employed a titration-based paradigm (quantitative high-throughput screening or qHTS), where all compounds were tested at multiple concentrations for their effect on cell viability. Concentration-response curves (CRCs) were derived directly from the primary screen, and both potency and efficacy values were used to identify compounds with robust bioactivity profiles. We screened the NIH Chemical Genomics Center (NCGC) Pharmaceutical Collection (NPC) and Mechanism Interrogation Plate (MIPE) small molecule collections of approved and investigational compounds against these cell lines; and measured metabolically active cells after 48 hours of compound treatment as a proxy for cell viability.
Assay Submitter: Nathalia J. Martinez, National Center for Advancing Translational Sciences, National Institutes of Health, Rockville, MD, USA; email: natalia.martinez@nih.gov
[1] Shen, M et al. Quantitative high-throughput phenotypic screening of pediatric cancer cell lines identifies multiple opportunities for drug repurposing. Oncotarget 2017 Dec 19;9(4):4758-4772. PMID 29435139.
The cells were obtained from University of North Carolina (UNC), Pediatric Preclinical Testing Program (PPT), and Coriell Institute (CI).
qHTS cell viability assay:
Cells were assayed in growth media at a density of 500-1,000 cells/well. Five microliters of cells were dispensed into 1,536-well, white, solid-bottom, TC-treated plates (Greiner Bio One) using a multidrop dispenser and incubated at 37 degrees C, 5% CO2, under a humidified atmosphere for 5 hours. Twenty-three nanoliters of compounds and controls (neutral control DMSO or positive control bortezomib at final concentration of 2.3 µM) were subsequently transferred by Kalypsys pintool. For primary screens, the MIPE collection was tested at 11-point dilutions (final concentrations range from 0.78 nM to 46 µM) and the NPC collection at 8-point dilutions (final concentrations range from 0.59 nM to 46 µM). Compounds tested in follow-up screens were assayed at 11-point dilutions. Cells were incubated for 48 hours, followed by addition of 3 uL of CellTiter-Glo (Promega). After a 15 min incubation at room temperature, samples were analyzed for luminescence intensity using a ViewLux High-throughput CCD imager equipped with clear filters.
Potency is the fitted concentration of half-maximal effect.

Structure (SMILES)	Potency
C[N+](C)([O-])CCNc1ccc(NCC[N+](C)(C)[O-])c2c1C(=O)c1c(O)ccc(O)c1C2=O	inactive
COc1ccnc2[nH]cc(C(=O)C(=O)N3CCN(C(=O)c4ccccc4)C[C@@H]3C)c12	inactive
C[C@](Cc1c[nH]c2ccccc12)(NC(=O)OC1C2CC3CC(C2)CC1C3)C(=O)NC[C@H](NC(=O)CCC(=O)O)c1ccccc1 (stereo not given in full)	inactive
CC(C)OC(=O)[C@H](C)N[P@](=O)(OC[C@H]1O[C@@H](n2ccc(=O)[nH]c2=O)[C@](C)(F)[C@H]1O)Oc1ccccc1	inactive
O=C1NC(O)CCN1[C@@H]1O[C@H](CO)[C@H](O)[C@H]1O (stereo not given in full)	inactive
Cc1cnc(Nc2ccc(N3CCN(C)CC3)cc2)nc1Nc1cccc(S(=O)(=O)NC(C)(C)C)c1	14.8 µM (active)
C#C[C@]1(O)CC[C@@H]2[C@@H]3CCC4=CC(=O)CC[C@@H]4[C@H]3CC[C@@]21CC	inactive
COc1ccc(C=Cc2cc(OC)c(OC)c(OC)c2)cc1NC(=O)[C@H](N)CO	0.0093 µM (active)
C=CC(=O)Nc1ccc2ncnc(Nc3ccc(OCc4cccc(F)c4)c(Cl)c3)c2c1	0.0469 µM (active)
CC(C)[C@H](CO)Nc1nc(Nc2cccc(Cl)c2)c2ncn(C(C)C)c2n1	18.7 µM (active)
COc1cc([C@@H]2c3cc4c(cc3[C@@H](O[C@@H]3O[C@@H]5CO[C@@H](c6cccs6)O[C@@H]5[C@H](O)[C@@H]3O)[C@H]3COC(=O)[C@H]23)OCO4)cc(OC)c1O	0.372 µM (active)
N#CNC(=NCCCCCCOc1ccc(Cl)cc1)Nc1ccncc1	14.8 µM (active)
CC1(C)O[C@@H]2C[C@H]3[C@@H]4CCC5=CC(=O)C=C[C@]5(C)[C@@H]4[C@@H](O)C[C@]3(C)[C@]2(C(=O)CO)O1	inactive
C[C@H](NCc1ccc2c(c1)nc(NC(=O)c1ccc(-c3cn[nH]c3)s1)n2CCc1ccccc1)C(C)(C)C	2.96 µM (active)
O=C(Nc1cc2cc[nH]c2cn1)c1ccccc1	14.8 µM (active)
C[C@@H](Cc1cc2c(c(C(N)=O)c1)N(CCCO)CC2)NCCOc1ccccc1OCC(F)(F)F	inactive
COc1ccc(C[C@@H](C)[C@@H](C)Cc2ccc(OC)c(OC)c2)cc1OC	0.235 µM (active)
NC(=O)c1ncn([C@@H]2O[C@H](CO)[C@@H](O)[C@@H]2O)c1N	inactive
NC(=NCCCCCCN=C(N)N=C(N)Nc1ccc(Cl)cc1)N=C(N)Nc1ccc(Cl)cc1	5.9 µM (active)
C=CC(=O)Nc1cccc(Nc2nc(NC3CCC(N(C)C)CC3)nc3c2ncn3C(C)C)c1 (stereo not given)	0.003 µM (active)

Structure (SMILES)	Potency
CC1(C)[C@H](O[C@H]2O[C@H](C(=O)O)[C@@H](O)[C@H](O)[C@H]2O[C@@H]2O[C@H](C(=O)O)[C@@H](O)[C@H](O)[C@H]2O)CC[C@@]2(C)[C@H]1CC[C@]1(C)[C@H]2C(=O)C=C2[C@H]3C[C@@](C)(C(=O)O)CC[C@]3(C)CC[C@]21C	inactive
C[C@H](NC(=O)[C@@H](O)c1cc(F)cc(F)c1)C(=O)N[C@@H]1C(=O)N(C)c2ccccc2-c2ccccc21	inactive
COc1ccc2c(c1OC)C(=O)OC2[C@H]1c2c(cc3c(c2OC)OCO3)CCN1C (stereo not given in full)	0.469 µM (active)
C=CC[C@@H]1C=C(C)C[C@H](C)C[C@H](OC)[C@H]2O[C@@](O)(C(=O)C(=O)N3CCCC[C@H]3C(=O)O[C@H](C(C)=C[C@@H]3CC[C@H](O)[C@H](OC)C3)[C@@H](C)[C@@H](O)CC1=O)[C@@H](C)C[C@@H]2OC	inactive
Cc1ccc2nc(NCCN)c3ncc(C)n3c2c1	14.8 µM (active)
O=C1CSC(=O)N1C(CCc1ccncc1)COc1ccc(-c2cccc([N+](=O)[O-])c2)cc1 (stereo not given)	7.43 µM (active)
CC(C)C[C@@H](C=O)NC(=O)[C@H](CC(C)C)NC(=O)[C@H](CC(C)C)NC(=O)OCc1ccccc1 (Cbz-Leu-Leu-Leu-aldehyde)	0.743 µM (active)
CNC(=O)Nc1ccc(-c2nc(N3CC4CCC(C3)O4)c3cnn(C4CCC5(CC4)OCCO5)c3n2)cc1	0.0296 µM (active)
O=C(O)CCCCC(CCSCc1ccccc1)SCc1ccccc1 (stereo not given)	23.5 µM (active)
CC(C)c1cnn2c(NCc3ccccc3)cc(NCCCCCCN)nc12	4.69 µM (active)
C[C@@H]1CC[C@@]2(OC1)OC1CC3C4CC=C5CC(O)CCC5(C)C4CCC3(C)C1[C@@H]2C (stereo not given in full)	inactive
Oc1cc(-c2nc(-c3ccccc3)[nH]c2-c2ccncc2)ccc1Cl	5.9 µM (active)
OC[C@H]1OC(O)C[C@@H](O)[C@H]1O (stereo not given in full)	inactive
CC(C)N1[N]C(=C2C=c3cc(O)ccc3=N2)c2c(N)ncnc21	5.9 µM (active)
C=C1C[C@@]2(O)O[C@@]3(C[C@H]2C(C)C)[C@H](C)CC[C@H]13	inactive
CON=C(C(=O)N[C@@H]1C(=O)N2C(C(=O)O)=C(Cn3ccc(=N)n3CCO)CS[C@H]12)c1csc(N)n1	inactive
CC(C)(C)[N+]([O-])=Cc1ccc(S(=O)(=O)O)cc1S(=O)(=O)O	inactive
Cc1[nH]c(C=C2C(=O)Nc3ccccc32)c(C)c1CCC(=O)O	2.96 µM (active)
CC(=O)[C@]1(O)Cc2c(O)c3c(c(O)c2[C@@H](O[C@H]2C[C@H](N)[C@@H](O)[C@H](C)O2)C1)C(=O)c1ccccc1C3=O	0.935 µM (active)
COc1ccc(Nc2nccc(NCCO)n2)cc1	inactive

Reference: PubChem BioAssay (NCATS)
